Growth inhibition, inhibition and outcome data for 20 compounds are collected here from PubChem BioAssay.

By inhibition is commonly meant the change of the read-out against control, counted positive when it falls.

A short description of test [1]: antimalarial activity against Dd2 strain (AID 2302;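 active means growth inhibition above 50% at the single 2 µM test dose, taken to imply half-maximal potency below 2 µM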;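 further: 0% = DMSO untreated growth and 100% = chloroquine plus artemisinin killed control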). Conditions: P. falciparum Dd2 in RBCs, LDH growth readout, 72 h; at 2 µM; active compounds read high.
Test [2] can be described thus: HepG2 cytotoxicity, primary screen, cytotoxicity control for P. falciparum antimalarial project, cell-based, ATP luminescence (AID 2303;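 active means inhibition above 50%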;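 further: 0% = DMSO wells and 100% = digitonin-killed cells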). Conditions: HepG2 viability, 24-48 h, at 10 µM, active compounds read high.
The target of test [3] is L-lactate dehydrogenase (Plasmodium falciparum (isolate CDC / Honduras)) (UniProt Q27743). Put plainly: PfLDH activity inhibition – cell lysate, 3D7 strain, counter-screen for P. falciparum growth inhibition project (AID 2304).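 Further: 0% = vehicle and 100% = reference inhibitor.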 The settings on record: P. falciparum 3D7 crude extract, LDH APAD/NBT absorbance; at 2 µM; active compounds read high. A general note: Counterscreens check selectivity or assay interference.
Chain of L-lactate dehydrogenase (Plasmodium falciparum (isolate CDC / Honduras)) (Q27743 whole entry, looked up): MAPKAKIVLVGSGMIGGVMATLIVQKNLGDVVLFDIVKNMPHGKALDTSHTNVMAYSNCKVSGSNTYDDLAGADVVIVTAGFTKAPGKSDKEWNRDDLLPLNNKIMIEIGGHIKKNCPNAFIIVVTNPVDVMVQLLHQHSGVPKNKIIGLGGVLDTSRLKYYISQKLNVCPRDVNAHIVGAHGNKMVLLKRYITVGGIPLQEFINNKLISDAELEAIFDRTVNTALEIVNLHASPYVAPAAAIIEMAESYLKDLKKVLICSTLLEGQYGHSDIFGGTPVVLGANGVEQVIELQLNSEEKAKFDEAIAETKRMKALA

The nature of test [4]: inhibition of 3D7 malaria parasite growth – strain 3D7 (AID 2306).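 Further: 0% = DMSO wells and 100% = chloroquine plus artemisinin control wells.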 Conditions: P. falciparum 3D7 erythrocytic growth, LDH absorbance, 72 h; at 2 µM; active compounds read high.
Test [5] addresses Calcium-dependent protein kinase 1 (Plasmodium falciparum (isolate 3D7)) (UniProt P62344). Put plainly: PfCDPK1 kinase inhibitors, biochemical, TCAMS library (AID 1159585; cut-off not given, nearly all actives have IC50 up to about 0.98 µM;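 further: inhibitors leave more ATP so luminescence rises with inhibition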). The settings on record: recombinant PfCDPK1, Kinase-Glo ATP depletion luminescence. In general terms: Kinase-Glo reads ATP consumption through a luciferase reaction.
Test [6] concerns the target Plasmodium falciparum protein kinase 6 (PK6, PF3D7_1337100) (UniProt Q8IDW1). Put plainly: PfPK6 kinase inhibitors, biochemical, TCAMS library (AID 1159586). The settings on record: recombinant PfPK6, Kinase-Glo ATP depletion luminescence.
The target of test [7] is Protein kinase 7 (PK7), Plasmodium falciparum 3D7 (PF3D7_0213400) (UniProt Q7YTF7). Put plainly: inhibition of Plasmodium PK7 catalytic activity – biochemical, TCAMS antimalarial set, Kinase-Glo luminescence (AID 1159587). The settings on record: recombinant PfPK7, Kinase-Glo ATP depletion luminescence.
Chain of Protein kinase 7 (PK7), Plasmodium falciparum 3D7 (PF3D7_0213400) (Q7YTF7 1-343): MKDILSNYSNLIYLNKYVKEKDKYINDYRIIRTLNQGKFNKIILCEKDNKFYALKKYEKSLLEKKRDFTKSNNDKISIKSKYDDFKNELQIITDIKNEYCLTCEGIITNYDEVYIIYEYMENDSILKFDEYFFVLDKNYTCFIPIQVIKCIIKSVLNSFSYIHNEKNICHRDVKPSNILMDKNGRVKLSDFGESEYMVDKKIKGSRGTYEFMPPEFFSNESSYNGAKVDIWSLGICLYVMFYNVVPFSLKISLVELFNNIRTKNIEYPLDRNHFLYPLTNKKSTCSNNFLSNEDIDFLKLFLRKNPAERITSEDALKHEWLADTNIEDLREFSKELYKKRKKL
Test [8] has as its target Calcium-dependent protein kinase 4 (Plasmodium falciparum (isolate 3D7)) (UniProt Q8IBS5). Put plainly: PfCDPK4 kinase inhibitors, biochemical, TCAMS library (AID 1159588; cut-off not given, nearly all actives have IC50 up to about 0.91 µM). The settings on record: recombinant PfCDPK4, Kinase-Glo ATP depletion luminescence.

Structures are written as SMILES. Unmarked numbers belong to inactive results. For some of these results: Potency and affinity values are given separately. Active and inactive are the calls of the source. Unless noted, how the calls were made is not given here.

Chain of Calcium-dependent protein kinase 1 (Plasmodium falciparum (isolate 3D7)) (P62344 whole entry, looked up): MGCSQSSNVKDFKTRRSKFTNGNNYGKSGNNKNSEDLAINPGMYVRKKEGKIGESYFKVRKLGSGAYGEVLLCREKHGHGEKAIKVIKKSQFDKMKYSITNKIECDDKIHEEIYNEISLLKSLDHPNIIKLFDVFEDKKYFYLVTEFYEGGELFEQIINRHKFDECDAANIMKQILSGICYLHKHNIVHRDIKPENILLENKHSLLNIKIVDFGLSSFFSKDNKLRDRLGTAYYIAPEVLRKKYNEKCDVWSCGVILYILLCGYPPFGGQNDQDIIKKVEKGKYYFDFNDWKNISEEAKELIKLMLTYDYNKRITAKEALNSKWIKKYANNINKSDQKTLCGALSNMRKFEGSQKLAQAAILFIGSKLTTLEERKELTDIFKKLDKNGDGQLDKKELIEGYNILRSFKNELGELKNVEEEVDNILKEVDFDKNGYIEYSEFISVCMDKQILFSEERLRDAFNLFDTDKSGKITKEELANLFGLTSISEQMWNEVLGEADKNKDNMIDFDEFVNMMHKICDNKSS
Chain of Plasmodium falciparum protein kinase 6 (PK6, PF3D7_1337100) (Q8IDW1 1-305): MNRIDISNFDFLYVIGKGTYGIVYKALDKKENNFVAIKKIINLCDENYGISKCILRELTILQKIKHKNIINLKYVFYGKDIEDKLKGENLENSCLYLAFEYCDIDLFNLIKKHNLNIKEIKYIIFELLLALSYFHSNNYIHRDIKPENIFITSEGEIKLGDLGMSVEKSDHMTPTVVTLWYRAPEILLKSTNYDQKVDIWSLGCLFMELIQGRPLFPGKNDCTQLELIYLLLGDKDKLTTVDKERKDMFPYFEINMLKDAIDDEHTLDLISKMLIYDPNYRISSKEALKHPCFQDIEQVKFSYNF
Chain of Calcium-dependent protein kinase 4 (Plasmodium falciparum (isolate 3D7)) (Q8IBS5 whole entry, looked up): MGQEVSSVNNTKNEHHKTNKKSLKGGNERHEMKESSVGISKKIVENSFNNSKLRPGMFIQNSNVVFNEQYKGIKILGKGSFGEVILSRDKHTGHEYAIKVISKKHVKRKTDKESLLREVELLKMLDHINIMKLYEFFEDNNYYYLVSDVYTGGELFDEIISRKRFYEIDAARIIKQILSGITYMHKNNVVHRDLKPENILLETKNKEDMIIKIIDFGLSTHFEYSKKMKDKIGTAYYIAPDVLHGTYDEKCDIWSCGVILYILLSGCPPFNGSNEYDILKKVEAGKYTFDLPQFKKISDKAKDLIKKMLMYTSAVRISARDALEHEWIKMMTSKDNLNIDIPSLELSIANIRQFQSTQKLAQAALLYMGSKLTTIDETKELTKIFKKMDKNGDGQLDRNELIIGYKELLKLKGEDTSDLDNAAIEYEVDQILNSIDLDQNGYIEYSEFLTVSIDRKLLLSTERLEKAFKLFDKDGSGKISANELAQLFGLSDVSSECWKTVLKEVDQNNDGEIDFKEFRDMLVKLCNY

`CCN(CC)CCCN(CCCN(CC)CC)c1cc(C)nc(Nc2ccc3cc(Br)ccc3c2)n1`: the growth inhibition is 73% (active) in test [1] and 100% (active) in test [4]. Further, the figures for the inhibition in test [2] and in test [3] were 12% and 3%, respectively. The result in test [5], in test [6], in test [7] and in test [8] was inactive.
For the compound `CCOc1ccc2nc(C)cc(NN=Cc3cccc(F)c3)c2c1`, the growth inhibition is 23% in test [1] and 100% (active) in test [4]. Besides, the inhibition in test [2] was -3%; in test [3], 0%. In addition, the outcome in test [5], in test [6], in test [7] and in test [8] was inactive.
On to `CC(Cc1ccc(CN(CC(N)=O)Cc2ccc(CC(C)NCCc3cccc(Cl)c3)cc2)cc1)NCCc1cccc(Cl)c1` (stereo not given), for which the growth inhibition is 68% (active) in test [1] and 95% (active) in test [4]. Moreover, the figures for the inhibition in test [2] and in test [3] were 26% and 2%, respectively. For the same compound, the result in test [5], in test [6], in test [7] and in test [8] was inactive.
With `COc1ccc(-c2nc3c(N)nc(N)nc3nc2-c2ccccc2Cl)cc1` (tested in a mixture with another compound), the growth inhibition is -1% in test [1] and 93% (active) in test [4]. Besides, the inhibition was 45% in test [2] and -2% in test [3]. In addition, the result in test [5], in test [6], in test [7] and in test [8] was inactive.
For the compound `Cc1ccc(S(=O)(=O)N2CCN(C(=O)c3cc(-c4cccs4)[nH]n3)CC2)c(C)c1`, the values for the growth inhibition in test [1] and in test [4] were 81% (active) and 85% (active), respectively. In addition, the inhibition in test [2] and in test [3] was -1% in each case. The result in test [5], in test [6], in test [7] and in test [8] was inactive.
Consider `CCCCCCCC1CC(CC(=O)Nc2ccnc3ccc(OC)cc23)CN1C(=O)OC(C)(C)C` (stereo not given), for which the growth inhibition in test [1] was 34%; in test [4], 100% (active). The values for the inhibition in test [2] and in test [3] were 1% and 3%, respectively. Moreover, the outcome in test [5], in test [6], in test [7] and in test [8] was inactive.
Consider `CCOC(=O)c1ccc(N2CCN(c3cc(C)ccc3C)CC2)c(NC(=O)Nc2ccc(Cl)c(Cl)c2)c1`, for which the growth inhibition is 42% in test [1] and 100% (active) in test [4]. Also, the inhibition was 7% in test [2] and -2% in test [3]. The outcome in test [5], in test [6], in test [7] and in test [8] was inactive.
Take `O=C(Nc1cccc(-c2cccc(CN3CCCC3)c2)c1)c1ccc(Cl)cc1`: the growth inhibition was 32% in test [1] and 93% (active) in test [4]. Moreover, the results for the inhibition in test [2] and in test [3] were 50% (active) and 0%, respectively. Further, the outcome in test [5], in test [6], in test [7] and in test [8] was inactive.
Take `CN1CCCN(Cc2cccc(-c3ccc(NC(=O)c4ccc(Cl)cc4)cc3)c2)CC1`: the results for the growth inhibition in test [1] and in test [4] were 35% and 97% (active), respectively. Moreover, the inhibition in test [2] was 31%; in test [3], -5%. The outcome in test [5], in test [6], in test [7] and in test [8] was inactive.
Consider `Clc1ccc2nnc(-c3c(Cl)cccc3Cl)n2n1`, for which the growth inhibition in test [1] was 60% (active); in test [4], 96% (active). Moreover, the inhibition in test [2] is 29%; in test [3], -3%. Besides, the outcome in test [5], in test [6], in test [7] and in test [8] was inactive.
With `COc1nc2c(CCN3CC[C@H](NCc4ccc5c(c4)NC(=O)CO5)[C@H](O)C3)c(Cl)cnc2cc1F`, the growth inhibition was 22% in test [1] and 90% (active) in test [4]. Moreover, the inhibition is 21% in test [2] and -3% in test [3]. Also, the result in test [5], in test [6], in test [7] and in test [8] was inactive.
Regarding `Cc1ccc2nc3sc(C(=O)NCCCN4CCC(N5CCCCC5)CC4)cc3cc2c1`, the figures for the growth inhibition in test [1] and in test [4] were 71% (active) and 103% (active), respectively. Besides, the results for the inhibition in test [2] and in test [3] were 11% and -5%, respectively. Besides, the result in test [5], in test [6], in test [7] and in test [8] was inactive.
For `Cc1cc(NC(=O)Nc2ccc(Oc3ccccc3)cc2)c2ccccc2n1`, the values for the growth inhibition in test [1] and in test [4] were 28% and 91% (active), respectively. Also, the inhibition in test [2] was 2%; in test [3] it was 4%. Besides, the outcome in test [5], in test [6], in test [7] and in test [8] was inactive.
For the compound `COc1ccc2ncc(F)c(CCN3CCC[C@H](CNCc4ccc5c(n4)NC(=O)CS5)C3)c2n1`, the figures for the growth inhibition in test [1] and in test [4] were 34% and 96% (active), respectively. In addition, the inhibition in test [2] was 16%; in test [3] it was 3%. Also, the result in test [5], in test [6], in test [7] and in test [8] was inactive.
On to `O=C(Nc1ccc([N+](=O)[O-])cc1Cl)c1cc(Br)cc(Cc2ccccc2)c1O`, for which the values for the growth inhibition in test [1] and in test [4] were 96% (active) and 84% (active), respectively. Further, the inhibition in test [2] is 75% (active); in test [3], -1%. The outcome in test [5], in test [6], in test [7] and in test [8] was inactive.
Take `O=C(Nc1nc2cc(S(=O)(=O)NCCc3ccc(F)cc3)ccc2n1CCCn1ccnc1)c1ccc(Cl)cc1`: the growth inhibition is 55% (active) in test [1] and 100% (active) in test [4]. In addition, the inhibition in test [2] is 18%; in test [3], 3%. For the same compound, the result in test [5], in test [6], in test [7] and in test [8] was inactive.
Take `O=C(/C=C/c1ccccc1Cl)Nc1ccc(Br)c(OCCN2CCCCC2)c1`: the growth inhibition in test [1] is 25%; in test [4], 99% (active). For the same compound, the inhibition is 11% in test [2] and -4% in test [3]. The result in test [5], in test [6], in test [7] and in test [8] was inactive.
On to `O=C(/C=C/c1cccc(Br)c1)NCCCCCN1CCC(c2c[nH]c3ccccc23)CC1`, for which the growth inhibition is 15% in test [1] and 100% (active) in test [4]. For the same compound, the inhibition in test [2] is 38%; in test [3] it was 0%. For the same compound, the result in test [5], in test [6], in test [7] and in test [8] was inactive.
For the compound `CCOc1cc(CC)ccc1C1CCN(CCN2CCC(NC(=O)c3ccc(-c4ccc(C#N)cc4)cc3)CC2)CC1`, the growth inhibition in test [1] is 71% (active); in test [4] it was 100% (active). The values for the inhibition in test [2] and in test [3] were 32% and 6%, respectively. Also, the result in test [5], in test [6], in test [7] and in test [8] was inactive.
In the case of `CCCOc1ccccc1-c1nc2[nH]c3c(c2c(=O)[nH]1)CCN(C)C3`, the growth inhibition was 70% (active) in test [1] and 87% (active) in test [4]. Also, the inhibition was 8% in test [2] and -6% in test [3]. In addition, the outcome in test [5], in test [6], in test [7] and in test [8] was inactive.
